Source: PubChem
Hits are enriched below; roughly 15% of the tested compounds scored in any of these assays.
SARS PLP yeast = SARS-CoV PLP inhibition in yeast; Potency, µM (top dose mostly 32.9 µM), for inactives: at the highest dose activity, positive = growth rescue, most hits filed as activators; AID 485353; S. cerevisiae expressing SARS-CoV PLpro, growth rescue; 330,000 tested, 0.19% active; calls by dose curve; note: potency is the fitted concentration of half-maximal effect; 0% is about no effect; nearly all actives have a fitted effect of over 55% in size
Sm TGR inh = blocks Schistosoma mansoni thioredoxin glutathione reductase; Potency, µM (top dose mostly 114 µM), for the others: at the top dose activity change, negative = inhibition, most hits filed as inhibitors; Q962Y6; purified TGR, DTNB reduction, TNB absorbance 405 nm; AID 485364; 360,000 tested, 3% active; note: potency is the fitted concentration of half-maximal effect; % is set by controls: 0 for no effect and ±100 for the full control effect; nearly all actives have a fitted effect of over 60% in size
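First, TGR (20 nM dispensed) and NADPH were mixed with compound. Second, a 15 min room-temperature incubation followed. Third, further NADPH and then DTNB were added to start the reaction. Finally, TNB absorbance was monitored kinetically.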
Pf growth 96h = P. falciparum growth inhibition at 96 hours. P. falciparum luciferase reporter growth, 96 h. Potency, µM (highest dose often 28.7 µM), for the others: at the highest dose activity change, negative = inhibition, usual class: inhibitors. 320,000 tested, 6.9% active. AID 504834; note: potency is the fitted concentration of half-maximal effect; % is set by controls: 0 for no effect and ±100 for the full control effect
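Erythrocytes infected with luciferase-expressing P. falciparum were dispensed at 2% hematocrit and 0.05% parasitemia (final), then incubated with compounds 96 hours at 37 C in 5% CO2. Luminescence after detection reagent addition reported growth.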
Pf growth 48h = P. falciparum growth inhibition at 48 hours (one generation) | 310,000 tested, 5.9% active | Potency, µM (titrated, usually from 28.7 µM), inactives show top-dose activity change, negative = inhibition, actives largely listed as inhibitors | P. falciparum luciferase growth in erythrocytes, 48 h; note: potency is the fitted concentration of half-maximal effect; % is set by controls: 0 for no effect and ±100 for the full control effect
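Here the parasites carry a stable luciferase gene and grow inside erythrocytes in Albumax-based RPMI medium with compound for one erythrocytic cycle. Activity is scored as loss of luminescent signal.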
HCV inhibitor = HCV inhibition. AID 651820. 340,000 tested, 3.4% active. Huh7.5.1 HCVcc-Cre infection, luciferase reporter, 44 h. Potency, µM (top dose mostly 41.8 µM), without a hit: top-dose activity change, negative = inhibition, actives largely listed as inhibitors; note: potency is the fitted concentration of half-maximal effect; % is set by controls: 0 for no effect and ±100 for the full control effect
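Compounds are dispensed onto cells plated 4 h earlier at 1,000 per well, with HCVcc-Cre virus (about 0.5 moi) added next. Following 44 h of culture, luminescent signal is measured for 15 sec after 15 min with substrate at room temperature.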
HCMV inh = inhibitors of human cytomegalovirus; HFF cells, HCMV-luciferase reporter, 72 h; stronger effect = lower value; activity change, negative = inhibition, % at 57.5 µM; 410,000 tested, 4.5% active; AID 1259415; in the data active = activity change below about -60%; inconclusive = no clear call, values can overlap the other calls; inactive = above about -39%; note: % is set by controls: 0 for no effect and ±100 for the full control effect
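Compounds were evaluated in HFFs infected with an HCMV luciferase reporter virus (MOI 1 PFU/cell). Luciferase in lysates collected 72 h post infection served as the replication measure.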
* hit, by the source's call. Unless noted, calls come from the whole dose curve; as a rule, active = well fitted curve in the direction sought with a large enough effect; inconclusive = small, poorly fitted or top-dose-only effect, or another doubt; inactive = no such curve, though single readings can be large; an effect the other way counts as inactive or inconclusive.

`COc1ccc(CCNc2nc(N3CCCCC3)nc(N3CCCCC3)n2)cc1OC` gave SARS PLP yeast -3%, Sm TGR inh 10%, Pf growth 96h 14%, Pf growth 48h 13µM*, HCV inhibitor 22µM* and HCMV inh -14.
Screening CCCCCC1=C(C(=O)OC)C(C(=O)OCC)N(S(=O)(=O)C(F)(F)F)c2ccccc21 (stereo not given) returned SARS PLP yeast -28%, HCV inhibitor 11µM* and HCMV inh -16.
For C=CCNC(=O)c1ccc2c(=O)n(Cc3ccccc3OC)c(=S)[nH]c2c1 the results were SARS PLP yeast -2%, Sm TGR inh 5%, Pf growth 96h 22%, Pf growth 48h 3.3µM*, HCV inhibitor inconclusive and HCMV inh -30.
For CCc1ccc(Nc2n[n+](-c3ccccc3)c(/C=C/c3ccccc3)s2)cc1 the results were SARS PLP yeast -1%, Sm TGR inh -2%, Pf growth 96h 1.2µM* and Pf growth 48h inconclusive.
For COc1cc([C@@H]2Oc3cc(C4Oc5cc(O)cc(O)c5C(=O)[C@H]4O)ccc3O[C@H]2CO)ccc1O (stereo not given in full) the results were Sm TGR inh 45µM*, Pf growth 96h 13µM*, Pf growth 48h 10µM* and HCV inhibitor inconclusive.
`CCN(C(=O)CSc1ncccn1)c1cccc2ccccc12` gave SARS PLP yeast 1%, HCV inhibitor -5% and HCMV inh -10.
Screening CCN(CC)S(=O)(=O)c1cccc(C(=O)OCC(=O)c2ccc3c(c2)OCCO3)c1 returned SARS PLP yeast 6%, Sm TGR inh 6%, Pf growth 96h 28%, Pf growth 48h 10%, HCV inhibitor 0% and HCMV inh 48.
Screening COc1ccc(NC(=O)c2sc3nc(-c4cc5ccc(OC)cc5oc4=O)[nH]c(=O)c3c2C)cc1 returned Sm TGR inh 12% and HCMV inh 14.
`CN1C(=O)C2(OCC(COc3ccc(Cl)cc3)O2)c2ccccc21` (stereo not given) gave SARS PLP yeast -20%, Sm TGR inh 1%, Pf growth 96h 0%, Pf growth 48h 2%, HCV inhibitor -23% and HCMV inh inconclusive.
Screening Cc1ccc2[nH]cc(CCNC(=O)c3ccco3)c2c1 returned SARS PLP yeast -9%, Sm TGR inh -10%, Pf growth 96h 13%, Pf growth 48h 9%, HCV inhibitor 5% and HCMV inh 40.
For Cc1cc(NC(=O)CCCSc2nc(-c3ccco3)cc(C(F)(F)F)n2)no1 the results were SARS PLP yeast 2%, Sm TGR inh -26%, Pf growth 48h -5%, HCV inhibitor 2% and HCMV inh 10.
O=C(Nc1ccc(C(=O)NCC2CCN(Cc3ccccc3F)CC2)cc1)C1=CSCCO1 was read as SARS PLP yeast -3%, Sm TGR inh -2%, Pf growth 96h inconclusive, Pf growth 48h -12%, HCV inhibitor -9% and HCMV inh -16.
For COCCN(C(=O)COC(=O)CCCOc1ccccc1)c1c(N)n(Cc2ccccc2)c(=O)[nH]c1=O the results were SARS PLP yeast 2%, Sm TGR inh -5%, Pf growth 96h 3%, Pf growth 48h 7%, HCV inhibitor 5% and HCMV inh -1.
For COc1cc(OC)c2c(C)cc(=O)oc2c1C(CCN1CCOCC1)c1ccc2c(c1)OCO2 (stereo not given) the results were SARS PLP yeast 0%, Sm TGR inh 8%, Pf growth 96h inconclusive, Pf growth 48h inconclusive, HCV inhibitor inconclusive and HCMV inh 23.
Screening Cc1cc(C)c2c(=O)cc(C(=O)Nc3sc4c(c3C(=O)NCc3ccccc3)CCCC4)oc2c1 returned Sm TGR inh -2% and HCMV inh 1.
Screening O=C(COC(=O)c1ccc(O)cc1O)NC(=O)Cc1ccccc1 returned HCV inhibitor -1% and HCMV inh -1.
Screening O=S(Cc1ccc(Br)cc1)Cc1nnc(SCc2c(Cl)cccc2Cl)n1-c1ccccc1 (stereo not given) returned SARS PLP yeast -8%, Sm TGR inh 0%, Pf growth 96h inconclusive, Pf growth 48h inconclusive, HCV inhibitor inconclusive and HCMV inh inconclusive.
C(=C\c1ccccc1)/C=N/N1CCN(c2ccccn2)CC1 was read as SARS PLP yeast -2%, Sm TGR inh -7%, Pf growth 96h 181%, Pf growth 48h 107%, HCV inhibitor 7% and HCMV inh 78.
For CCCCC(c1nnnn1CS(=O)(=O)c1ccc(C)cc1)N1CCN(c2ccccc2)CC1 (stereo not given) the results were SARS PLP yeast -14%, Sm TGR inh 56%, Pf growth 48h 13µM*, HCV inhibitor 0% and HCMV inh -32.
For Cc1c(C(=O)Nc2ccccc2)c2ccc(C(F)(F)F)cc2n1O the results were HCV inhibitor inconclusive and HCMV inh -95*.
Screening CCCSc1cc(NCCOC(=O)CCC)c([N+](=O)[O-])c2nonc12 returned SARS PLP yeast -103%, Sm TGR inh 2µM*, Pf growth 96h -19%, Pf growth 48h -8%, HCV inhibitor -4% and HCMV inh inconclusive.
For CCOC(=O)c1sc(NC(=O)CSc2nc3c(c(=O)n2-c2ccc(C)cc2)SCC3)c(C(=O)OCC)c1C the results were SARS PLP yeast -2%, Sm TGR inh -6%, Pf growth 96h 12µM*, Pf growth 48h inconclusive, HCV inhibitor -6% and HCMV inh -19.
For N#Cc1ccsc1NC(=O)COC(=O)C1=NNC(=O)CC1 the results were SARS PLP yeast 1%, Sm TGR inh -25%, Pf growth 96h 66%, Pf growth 48h 78%, HCV inhibitor 8% and HCMV inh 64.
`Cc1cc(NS(C)(=O)=O)c(=O)n(Cc2cccc(F)c2)c1` gave SARS PLP yeast -12%, Sm TGR inh -5%, Pf growth 96h 2.6µM*, Pf growth 48h 17%, HCV inhibitor 15% and HCMV inh 3.
`Cc1cc(CCC(=O)O)c(C)cc1CCC(=O)O` gave SARS PLP yeast 3%, Sm TGR inh 0%, Pf growth 96h inconclusive, Pf growth 48h 5.9µM*, HCV inhibitor 15% and HCMV inh -8.
Screening CCN(CC)S(=O)(=O)c1ccc(C)c(NC(=O)COC(=O)c2ccc(C)c(S(=O)(=O)N3CCOCC3)c2)c1 returned SARS PLP yeast -2%, Sm TGR inh -3%, Pf growth 96h -6%, HCV inhibitor 3% and HCMV inh 11.
For COc1cc(NC(=O)C2CC(c3c(F)cccc3Cl)=NO2)c(OC)cc1Cl (stereo not given) the results were SARS PLP yeast -1%, Sm TGR inh -21%, Pf growth 96h 10µM*, Pf growth 48h -29%, HCV inhibitor inconclusive and HCMV inh 3.
Screening CC1CC(C)CN(S(=O)(=O)c2ccc3c(c2)CC(=O)N3)C1 (stereo not given) returned SARS PLP yeast -2%, Sm TGR inh 1%, Pf growth 96h inconclusive, Pf growth 48h inconclusive, HCV inhibitor -1% and HCMV inh -10.
